Nrf2 ARE act: qHTS of Nrf2 Activators; AREc32 ARE-luciferase reporter (MCF7-derived line), luminescence, 24 h; 0.31% of 410,000 active; Potency, µM (titrated, usually from 46.1 µM), inactives show at the top dose activation, most hits filed as activators; AID 624171, 2012; further: % of control where 0% means no effect; nearly all actives have a fitted effect of over 65% in size
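Cells of the AREc32 ARE-luciferase line are plated in OPTI-MEM containing 5% FBS and left overnight at 37 deg C. Compounds are pinned in, incubation continues 24 hr, and firefly luciferase signal is then measured.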
TrxR1 inh: qHTS Assay for Inhibitors of Mammalian Selenoprotein Thioredoxin Reductase 1 (TrxR1): qHTS; Potency, µM (doses to about 114 µM), for inactives: top-dose activity change, negative = inhibition, usual class: inhibitors; recombinant rTrxR1, NADPH fluorescence consumption, selenite substrate; Thioredoxin reductase 1, cytoplasmic (Rattus norvegicus), O89049; 1% of 390,000 active; AID 588453, 2011; further: on the % scale 0 is the no-effect control and ±100 the full control effect; nearly all actives have a fitted effect of over 65% in size
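Rat TrxR1 (90 nM in the dispensed reagent) was pre-reduced with 400 uM NADPH for 5 min at room temperature, then incubated with compound for 15 min. After 400 uM selenite was added, NADPH fluorescence (Ex 340/Em 450 nm) was followed for 8 min.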
A549 viability: Nrf2 qHTS screen for inhibitors: counterscreen for cytotoxicity; A549 ARE-Fluc cells, CellTiter-Fluor viability, 18-24 h; Potency, µM (top dose mostly 46 µM), inactives show at the top dose activity change, negative = cytotoxicity, most hits filed as inhibitors; 0.16% of 390,000 active; AID 504648, 2011; further: on the % scale 0 is the no-effect control and ±100 the full control effect
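Cytotoxicity counterscreen: CellTiter-Fluor fluorescence was measured in A549 ARE_Fluc cells after 18-24 h of compound exposure in a concentration series. The subsequent BugLite luminescent read reports ARE-luciferase activity.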
TrxR1 substrate: qHTS Assay for Substrates of Mammalian Selenoprotein Thioredoxin Reductase 1 (TrxR1): qHTS | purified TrxR1 substrate turnover, NADPH consumption readout | AID 588456, 2011 | Thioredoxin reductase 1, cytoplasmic (Rattus norvegicus), O89049 | 0.01% of 390,000 active | Potency, µM (top dose mostly 114 µM), without a hit: at the highest dose activity change, negative = substrate turnover; further: on the % scale 0 is the no-effect control and ±100 the full control effect; nearly all actives have a fitted effect of over 50% in size
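Rat TrxR1, dispensed at 90 nM, was prereduced with 400 uM NADPH (final) for 5 min at ~22 deg C, then incubated with compound 15 min before 400 uM selenite. A first-read NADPH fluorescence drop versus no-compound background flagged substrates.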
GALK inh: qHTS Assay for Inhibitors of Human Galactokinase (GALK); P51570; Purified GALK, Kinase-Glo residual ATP luminescence; Potency, µM (doses to about 57.5 µM), for the others: at the top dose activity change, negative = inhibition, actives largely listed as inhibitors; 0.007% of 270,000 active; further: on the % scale 0 is the no-effect control and ±100 the full control effect
Target sequence (P51570 whole entry, looked up): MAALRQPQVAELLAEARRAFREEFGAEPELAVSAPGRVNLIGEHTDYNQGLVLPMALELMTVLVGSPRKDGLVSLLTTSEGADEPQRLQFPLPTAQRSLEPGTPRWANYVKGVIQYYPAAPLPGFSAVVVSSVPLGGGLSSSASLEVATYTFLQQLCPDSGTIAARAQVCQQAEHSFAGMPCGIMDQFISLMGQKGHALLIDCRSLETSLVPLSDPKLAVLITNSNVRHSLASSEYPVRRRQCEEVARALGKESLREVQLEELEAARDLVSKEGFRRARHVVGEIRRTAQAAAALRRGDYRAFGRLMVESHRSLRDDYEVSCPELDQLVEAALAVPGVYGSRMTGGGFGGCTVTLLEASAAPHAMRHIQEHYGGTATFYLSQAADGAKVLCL
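Kinase-Glo Plus luminescence measured ATP left after a 1 h room-temperature reaction. The reaction used 5 nM GALK, 100 uM galactose and 35 uM ATP at pH 8.0 (20 mM HEPES, 5 mM MgCl2, 60 mM NaCl, 1 mM DTT, 0.01% BSA).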
Nrf2 block: Nrf2 qHTS screen for inhibitors. A549 ARE-Fluc reporter, luciferase luminescence, 18-24 h. Potency, µM (top dose mostly 46 µM), inactives show top-dose activity change, negative = inhibition, hits mostly inhibitors. 2.1% of 360,000 active. AID 504444, 2011; further: on the % scale 0 is the no-effect control and ±100 the full control effect; nearly all actives have a fitted effect of over 60% in size
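Two sequential reads on A549 ARE_Fluc cells exposed to compound for 18-24 h: a CellTiter-Fluor fluorescence read for viability, then a luciferase luminescence read for Nrf2/ARE activity.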
An asterisk follows results filed as active; ? = inconclusive; · = no result shown; [ ] = dose if it differs, or a comment. The list is not random: actives were taken first. Their share in the collection is about 3%. The call rests on the fitted dose curve; in most records, active means well fitted curve in the direction sought with a large enough effect; inconclusive means small, poorly fitted or top-dose-only effect, or another doubt; inactive means no such curve, though single readings can be large; an effect the other way counts as inactive or inconclusive. Potency means the concentration at half of the fitted maximal effect.

SMILES	Nrf2 ARE act	TrxR1 inh	A549 viability	TrxR1 substrate	GALK inh	Nrf2 block
CCCS(=O)(=O)N1CCN(c2cc3c(cc2[N+](=O)[O-])n(C)c(=O)n3C)CC1	3.9%	27.4%[57.1 µM]	-13.3%	-12.5%[57.1 µM]	2.2%	11.6µM*
CCn1c(=O)cc(SCC(=O)Nc2cccc(SC)c2)c2ccccc21	3.9%	2.4%	-23.0%	-1.7%	2.1%	13µM*
CC(C)C1C(=O)Nc2ccc(S(=O)(=O)NCc3ccc(Cl)cc3)cc21 (stereo not given)	-0.7%	20.7%	1.6%	-1.5%	·	20.6µM*
c1nc(NCCc2cnc[nH]2)c2ccc(-c3ccc4c(c3)OCO4)cc2n1	·	·	17.7%	·	·	11.3%
Cc1ccc(C(C)(C)C)cc1S(=O)(=O)N1CC(=O)Nc2ccccc21	2.3%	-16.9%	?	-16.7%	0.9%	25.9µM*
N#C/C(=C\c1ccccn1)c1ccccn1	22.4µM*	-32.4%	-2.4%	-6.3%	2.1%	?
Cc1ccc(C)c(NC(=O)c2nn(C)c3c2CS(=O)(=O)c2ccccc2-3)c1	-0.2%	9.5%	9.4%	6.0%	·	0.6%
O=C(c1ccc(Cl)cc1)C(CN1CCCC1)c1ccccc1 (stereo not given)	?	35.5µM*	-2.9%	9.1%	2.7%	-7.9%
CCCCN(CCCC)c1nc2ccccc2nc1C(C#N)C(=O)NCCCOC (stereo not given)	-0.1%	39.8µM*	-6.1%	3.5%	3.8%	-0.2%
COc1ccccc1CCC(=O)O	·	4.4%	·	1.2%	·	·
Cc1c(NC(=O)Nc2cccc(C(F)(F)F)c2)sc2nc3n(c(=O)c12)CCC(C)CC3 (stereo not given)	0.1%	21.7%	-6.2%	-0.2%	·	-13.4%
CC(=O)c1ccc(S(=O)(=O)N2CCN(c3nc(-c4ccccc4)nc4ccccc34)CC2)cc1	·	-0.6%	-0.4%	-4.1%	·	6.8%
Cn1c(NC(=O)c2ccc(Br)o2)cc(=O)n(C)c1=O	11.2µM*	?	2.1%	2.8%[57.1 µM]	-2.4%	·
C#CC[N+](CC)(CC)CC#Cc1cccc(Cl)c1	-0.4%	13.9%[57.1 µM]	-16.6%	11.2%[57.1 µM]	-1.4%	10.3µM*
O=C1OC(Nc2nc(-c3ccc(F)cc3)cs2)c2ccccc21 (stereo not given)	?	56.2µM*	?	-3.7%	0.2%	?
CC(=O)CCc1oc2ccc(C)cc2c1-c1ccc(C)o1	13.0%	?	2.9%	-14.7%[57.1 µM]	1.7%	?
CCCCn1c(SCC(=O)N2CCCC2)nnc1-c1ccccc1	-1.0%	89.1µM*	-1.5%	-19.0%	0.1%	0.4%
O=c1oc2ccccc2c(Nc2ccc(F)cc2)c1[N+](=O)[O-]	27.6%	16.7%	-13.3%	-1.1%	5.7%	-25.1%
O=C(Nc1ccc2c(c1)CCCN2C(=O)c1cccs1)c1c(F)cccc1Cl	4.4%	28.3%	-15.7%	-0.4%	7.6%	25.9µM*
COc1cccc(OC)c1Nc1nc(C)nc2c1nnn2Cc1ccccc1Cl	-0.5%	18.7%[57.1 µM]	-1.2%	4.3%[57.1 µM]	1.3%	6.2%
COc1ccccc1-c1cc(C(F)(F)F)nc(S(=O)(=O)CCCC(=O)Nc2cc(OC)c(OC)c(OC)c2)n1	0.5%	22.4µM*	0.4%	-5.4%	·	-4.8%[9.27 µM]
CC(=O)c1ccc(OCC(O)CN2CCN(CC(O)COc3ccc(C(C)=O)cc3)CC2)cc1 (stereo not given)	3.4%	39.1%[0.457 µM]	5.0%	-3.0%	-2.4%	7.5%
Cc1ccccc1-c1noc(CSc2nc3ccccc3[nH]2)n1	0.3%	4.5%	-4.9%	-10.7%	·	18.4µM*
CC1(C)CCC(=NNC(N)=S)CC1	6.7%	-3.0%	16.7%	1.1%	·	5.5%
CC(C)S(=O)(=O)c1csc(NC(=O)Nc2cc(Cl)ccc2Cl)c1Cl	-1.0%	1.3%[57.1 µM]	-18.8%	0.6%[57.1 µM]	·	18.4µM*
SMILES	Nrf2 ARE act	TrxR1 inh	A549 viability	TrxR1 substrate	GALK inh	Nrf2 block
O=C(CCS(=O)(=O)c1ccc(Br)s1)NCc1ccccc1	0.1%	-11.1%[57.1 µM]	-8.0%	-2.7%[57.1 µM]	-1.3%	16.8%
C/C=C\C=C/C(=O)Nc1cccc(C2=NOC3(C2)C[C@H](C(N)=O)N(C(=O)Cc2ccc([N+](=O)[O-])cc2)C3)c1 (stereo not given in full)	0.2%	7.94µM*	11.2%	8.4%[57.1 µM]	1.8%	1.2%
CCCCn1cc2c(c1-c1ccccc1Br)c(=O)n(C)c(=O)n2C	3.4%	9.1%	-3.0%	-1.7%	·	-18.2%
Cc1nn(-c2ccccc2)c(N2CCCC2)c1/C=N/Nc1ccc(S(=O)(=O)Nc2ccccc2)cc1[N+](=O)[O-]	0.0%	-21.8%	?	-16.5%	3.2%	8.2µM*
Cc1ccc(NC(=O)/C(C#N)=C/c2cc(C)n(-c3ccc(F)cc3)c2C)cc1C	0.7%	-6.6%	0.3%	24.4%	·	12.3%
O=C(Nc1nonc1-c1ccc(Cl)cc1)c1ccccc1F	13.9%	3.8%	4.0%	-2.0%	·	15.0%
CC1=C(C(=O)OCc2ccccc2)C(c2ccccc2OC(F)F)NC(=O)N1 (stereo not given)	2.6%	6.3%	-8.0%	1.1%	10.1%	23.1µM*
CC(C)Oc1cccc(C2CC(=O)Nc3cc4c(cc32)OCO4)c1 (stereo not given)	1.1%	0.1%	-19.0%	-7.8%	·	16.4µM*
COc1cccc(C2c3c(ncn(-c4ccccn4)c3=N)Oc3ccc4ccccc4c32)c1 (stereo not given)	·	·	-5.6%	·	·	?
Cc1ccc(OCC(=O)N/N=C\c2ccc(C)o2)c([N+](=O)[O-])c1	7.0%	4.0%	2.6%	-2.3%	-1.3%	5.3%
COc1ccccc1NS(=O)(=O)c1cccc(C(=O)N/N=C/c2ccc([N+](=O)[O-])o2)c1	?	39.8µM*	-20.2%	-10.1%	·	?
Cc1ccc(OCC(=O)N/N=C/c2ccc([N+](=O)[O-])o2)cc1	4.0%	?	-24.7%	-1.9%	0.2%	20.6µM*
Cc1ccc(C(=O)c2sc(Nc3ccc(F)cc3)nc2N)c(C)c1	-2.8%	-2.9%[57.1 µM]	2.1%	-6.1%[57.1 µM]	·	?
CC(C)CCCCCCCCCCCCC(=O)NCC(=O)NC1C(C)OC(Nc2ncnc3nc[nH]c23)C(O)C1O (stereo not given)	-2.2%	-1.6%	?	-4.5%	·	0.0366µM*
CCCCN1C(C(=O)c2ccccc2)=C(OC(C)=O)c2ccccc2S1(=O)=O	-3.0%	1.3%	?	-5.6%	·	8.2µM*
COc1ccc(N2CCN(C(=O)Nc3cccc(C(F)(F)F)c3)CC2)cc1	-0.3%	9.7%	-17.8%	-0.5%	0.1%	20.6µM*
O=C(OCn1ncc(Br)c(Br)c1=O)c1ccc(F)cc1	?	1.78µM*	?	13.0%	-8.3%	?

From PubChem BioAssay
